D3 antag: blocks the human D3 dopamine receptor | P35462 | D3R cells, DiscoveRx beta-arrestin luminescence, antagonist mode; hits give low values | max response, negative = inhibition, % | 360,000 tested, 2.5% active; in the data active means max response below about -50%; inconclusive means no clear call, values can overlap the other calls; further: on the % scale 0 is the no-effect control and ±100 the full control effect
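Cells expressing the human receptor were seeded at 1500 cells/well, incubated overnight at 37 degrees C in 5% CO2, then exposed to library compounds with dopamine controls for 90 minutes at 37 degrees C before luminescent detection.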
ClpP mod: qHTS Assay for Activators of ClpP. purified B. subtilis ClpP, FRET peptide cleavage, 20 min. Potency, µM (highest dose often 57.5 µM), without a hit: at the highest dose activity change, negative = active. 340,000 tested, 1.9% active. AID 651965, 2013; active means well fitted falling curve with a large enough effect; inconclusive means small, poorly fitted or top-dose-only effect; inactive means no such curve, though single readings can be large or run the other way; further: potency means the concentration at half of the fitted maximal effect; the source files actives as falling curves though it sought activators and does not explain the sign; nearly all actives have a fitted effect of over 65% in size
Target sequence (P80244 whole entry, looked up): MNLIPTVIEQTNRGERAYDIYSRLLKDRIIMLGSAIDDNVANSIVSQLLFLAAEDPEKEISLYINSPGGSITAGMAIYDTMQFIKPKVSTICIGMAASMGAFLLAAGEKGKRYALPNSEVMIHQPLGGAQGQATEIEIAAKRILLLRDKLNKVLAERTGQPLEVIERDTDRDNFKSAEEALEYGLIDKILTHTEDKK
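Purified B. subtilis ClpP, 10 microg/mL final in Tris/HCl pH8 with KCl, BSA, glycerol and Tween-20, cleaved an Abz/nitrotyrosine-quenched decapeptide. Fluorescence (ex 320, em 430) was read at 0 and 20 min at room temperature. Delta was normalized to 5.8 microM ADEP and DMSO/no-enzyme controls.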
D3 ag: D3 dopamine receptor (human) agonism; P35462; D3R DiscoveRx beta-arrestin cells, luminescence, 90 min; max activation, %; 410,000 tested, 0.58% active; in the data active means max activation above about 30%; further: 0% is about no effect
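Agonist-mode cell screen: cells plated at 1500/well and incubated overnight at 37 °C, then exposed to library compounds for 90 min at 37 °C. Detection reagent was added for 30–60 min at room temperature, and luminescence was read.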
DT40 TDP1 no CPT: qHTS for Inhibitors of human tyrosyl-DNA phosphodiesterase 1 (TDP1): qHTS in cells in absence of CPT; DT40 Tdp1-/- hTDP1 cells, no CPT, ATP luminescence, 48 h; Potency, µM (series often up to 46.2 µM), for the others: top-dose activity change, negative = growth inhibition, most hits filed as inhibitors; AID 686978, 2013; 420,000 tested, 15% active; further: potency means the concentration at half of the fitted maximal effect; on the % scale 0 is the no-effect control and ±100 the full control effect; nearly all actives have a fitted effect of over 55% in size
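A cellular qHTS used chicken DT40 cells lacking endogenous Tdp1 but carrying stably transfected human TDP1. Compounds were applied without camptothecin, and cell growth kinetics were judged by ATP-dependent luminescence after ≥48 hr.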
IL-1B inflam inh: blocks inflammasome-driven IL-1 beta release; THP-1 LPS/ATP IL-1B secretion, AlphaLISA, 16 h; hits give low values; activity change, % at 57.5 µM; 360,000 tested, 4.7% active; in the data active means activity change below about -50%; inconclusive means mostly about -30% to -49%; further: on the % scale 0 is the no-effect control and ±100 the full control effect
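THP-1 cells pretreated 1 hr with compounds (up to 57.5 uM final), then stimulated with LPS (250 ng/mL final) plus ATP (1.25 mM final); secreted IL-1B measured by AlphaLISA after 16 hr, decreased signal indicating inhibition.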
TDP1 cell CPT: growth inhibition of DT40 Tdp1-/-;hTDP1 cells with camptothecin (screen for TDP1 inhibitors); chicken DT40 Tdp1-/-;hTDP1 cells + 20 nM CPT, ATP luminescence, 48 h; Potency, µM (series often up to 46.2 µM), for the others: at the highest dose activity change, negative = growth inhibition, most hits filed as inhibitors; 420,000 tested, 12% active; further: potency means the concentration at half of the fitted maximal effect; on the % scale 0 is the no-effect control and ±100 the full control effect; nearly all actives have a fitted effect of over 55% in size
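Cell growth measured by CellTiter-Glo luminescence after a minimum 48 h, 37 C compound exposure with 20 nM CPT in Tdp1-knockout DT40 cells stably expressing hTDP1, seeded 400/well; qHTS titration format.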
Numbers without * were called inactive; ? = inconclusive; . = no result shown. Rows were chosen to be rich in hits. Some 21% of all compounds tested hit in one or more screens of this group. Unless noted, the call rests on the fitted dose curve; in most records, active means well fitted inhibition curve with a large enough effect; inconclusive means small, poorly fitted or top-dose-only effect; inactive means flat fitted curve, though single readings scatter.

SMILES | D3 antag | ClpP mod | D3 ag | DT40 TDP1 no CPT | IL-1B inflam inh | TDP1 cell CPT
O=C(NCCN1CCOCC1)c1cc2sccc2n1Cc1ccc(F)cc1 | -96.8* | -2.6% | -65.2 | ? | -5.0 | -30.1%
FC(F)(F)c1ccccc1Cc1c(-c2cccc(Br)c2)nc2ccc(Cl)cn12 | -16.6 | ? | -4.0 | ? | 7.4 | ?
O=c1oc(/C=C/c2ccc([N+](=O)[O-])s2)nc2ccccc12 | -10.3 | -3.4% | -4.8 | ? | -62.4* | ?
COc1cccc(CN(C)C(=O)c2cccc(S(=O)(=O)Nc3cccc(C)c3)c2)c1OC | -10.4 | -0.7% | -14.9 | 16.4µM* | -11.6 | 23.1µM*
O=C(c1cc2nc(-c3ccco3)cc(C(F)(F)F)n2n1)N1CCCc2ccccc21 | 0.0 | -3.7% | -12.5 | ? | -8.5 | -18.8%
CCOC(=O)c1ccc[n+](CC(=O)Nc2cc(C(F)(F)F)ccc2Cl)c1 | ? | . | -28.9 | -11.0% | 4.8 | -5.8%
C[C@@H]1CN([C@H](C)CO)C(=O)c2cc(NC(=O)Nc3cccc4ccccc34)ccc2O[C@H]1CN(C)Cc1ccc(C(F)(F)F)cc1 | -4.0 | ? | 10.1 | 8.2µM* | 14.9 | 10.3µM*
CCCCNc1nc(NCc2ccccc2)nc2ccccc12 | -9.8 | -11.6% | -4.2 | 8.2µM* | -110.3* | 20.6µM*
Cc1ccc(-c2nc(SCC(=O)NCC3CCCO3)c3c(=O)n(C)c(=O)n(C)c3n2)cc1 (configuration not stated) | . | 0.6% | 4.8 | -15.8% | . | -25.3%
N=c1c2c3c(sc2nc2n1CCCCC2)CCCCC3 | 33.8 | 0.5% | -2.1 | 11.6µM* | -11.6 | 23.1µM*
COc1ccc(-c2nc3n(n2)C(c2ccc(OC)cc2)C(C(=O)Nc2cccnc2)=C(C)N3)cc1 (configuration not stated) | . | -10.6% | -9.1 | -15.3% | . | -11.0%
NC1=NC2(CCCCC2)N=C(Nc2ccc(F)cc2F)N1 | 10.1 | 3.8% | 4.8 | -0.1% | 11.0 | -2.5%
O=C(CN1C(=O)S/C(=C\c2cccc(Cl)c2)C1=O)NC1C=CS(=O)(=O)C1 (configuration not stated) | 11.5 | -16.5% | 1.4 | -17.2% | -66.8* | ?
Cc1cc(C(=O)c2ccccc2)c(NC(=O)CN2CCOCC2)s1 | 22.0 | 1.1% | -4.1 | -28.3% | -15.4 | -19.1%
c1ccc2c(c1)nc(N1CCCCCC1)c1nncn12 | -27.2 | -18.8% | -2.1 | ? | 27.8 | ?
Cc1ccc(C)c(Cn2c(=O)n(CCCC(=O)NCc3ccc4c(c3)OCO4)c(=O)c3sccc32)c1 | . | -25.0% | -11.1 | 14.6µM* | . | ?
CC1=C(C(=O)OCC2CCCO2)C(c2ccc(Cl)cc2)NC(=O)N1 (configuration not stated) | 13.1 | . | 2.3 | ? | 3.4 | 0.8%
Cc1cc(=O)oc2cc(OCC3CC(c4ccc(Br)cc4)=NO3)ccc12 (configuration not stated) | 16.1 | 28.2µM* | 2.7 | 16.4µM* | 24.8 | ?
O=C(Cc1cccc(NC(=O)C2CCN(C(=O)c3ccccc3)CC2)c1)Nc1cccc(C(=O)N2CCCC2)c1 | 2.0 | -5.0% | 28.2 | 3.0% | -5.2 | -0.6%
O=C(NCCN1CCC(n2c(=O)[nH]c3ccccc32)CC1)c1ccc(F)cc1F | -108.9* | -2.2% | -14.1 | -22.7% | -19.7 | -22.4%
CN(C)CCSc1nc(O)c(-c2ccccc2)c(=O)n1-c1ccccc1 | 0.6 | 2.2% | -1.6 | 0.0% | 13.4 | 2.6%
CN(C)S(=O)(=O)c1cccc(NC(=O)c2cc(-c3cccs3)nn2-c2ccccc2)c1 | 4.7 | -28.4% | 1.8 | 14.6µM* | 0.0 | ?
